Activity calls are given as the source filed them. How the source made its calls: active means hit-call score of the fitted dose curve at least 0.9, where 1 is the maximum; inactive means score below 0.9.

Read-out in the experiment: Heat shock 70 kDa protein 1 (HSPA1A), gene 3303
Briefly: LTEA_HepaRG_HSPA1A: Life Technologies and Expression Analysis (LTEA) Assay for Heat shock 70 kDa protein 1 (HSPA1A) using HepaRG (AID 2283502). The note with it: mRNA level, 48 h; actives raise or lower the signal. The protocol: LTEA_HepaRG is a cell based, multiplexed-readout assay that uses HepaRG, a human liver cell line, with measurements taken at 48 hours after chemical dosing on a 96-well plate.LTEA_HepaRG_HSPA1A is one of 102 assay component(s) measured in the LTEA HepaRG cell culture assay. It is a marker of Oxidative Stress.Data from the assay component LTEA_HepaRG_HSPA1A was analyzed into 1 endpoint. This assay endpoint, LTEA_HepaRG_HSPA1A, was analyzed with bidirectional fitting relative to DMSO as the negative control and baseline of activity. Using a type of inducible reporter, measures of mRNA induction for gain or loss-of-signal activity can be used to understand regulation of transcription factor activity. To generalize the intended target to other relatable targets, this assay endpoint is annotated to the dna binding intended target family, where the subfamily is heat shock protein.
A total of 1060 chemcials from the ToxCast library were tested in eight-point concentration-response experiments. Cell culture and cytotoxicity assays were conducted at Thermo Fisher Scientific's Custom Services facility (Madison, WI). A single lot of human HepaRG cells (Thermo Fisher Scientific, Frederick, MD) was used for the cell culture experiments. 96-well format collagen type I coated plates of human HepaRG cells were prepared using established methods. Briefly, cryopreserved HepaRG cells were thawed, plated at a density of approximately 100,000 cells/well in HepaRG Thaw, Plate, and General Purpose media (HPRG770, Thermo Fisher Scientific), and incubated for 48 hours. 0.5% DMSO was selected as vehicle control to balance the requisite need of DMSO in HepaRG cultures to maintain differentiation (for example, baseline metabolism, proportions of hepatocytes vs. cholangiocytes), while enabling further hepatic receptor pathway activation (for example, PXR and CAR) in response to chemical exposure. 48 hours after plating, the culture medium was replaced with HepaRG Serum-Free Incudtion Media. Cells were exposed to each test chemical in duplicate and maintained in CO2 incubators for another 48 hours. Chemical plates were thawed to room temperature and 200x concentrations of treatment groups were prepared. 8-point conentration-reponse curves were made with the highest exposure at 100 uM, followed by half-log dilutions, all in 0.5% DMSO. Each test plate contained variouse controls, induction positive controls (1mM phenobarbital), cytotoxicity positive controls ([…] aflatoxin B1), vehicle controls (0.5% DMSO), and total lysis controls (0.5% DMSO). Cell morphology images were taken using an Essen IncuCyte FLR automated microscope, with six 96-well plates imaged in about 24 minutes. Images were captured and exported and JPEG files. Spent culture media was transfered to black-well plates for the LDH assay, and remaining media was sorted at -80 C for later use. Cells were treated with RLT buffer and frozen until shipped for gene expression analysis. Total RNA was isolated from the cell suspension in 75 uL of Buffer RLT (Qiagen, Germantown, MD 20874) by Quintiles/Expression Analysis (Durham, NC) using a custom isolation procedure. Total RNA from each plate well was transferred to a preamplification plate. Fluidigm's 96.96 Dynamic ArrayTM (Fluidigm, Amsterdam, the Netherlands) technology was used for gene expression analyses by quantitative reverse transcription polymerase chain reaction (qRT-PCR, performed by Quintiles/Expression Analysis, Durham, NC)89. Standard TaqManTM Assays (Applied Biosystems/ThermoFisher Scientific, Foster City, CA) were used to assess the expression of 93 genes selected based on their selectivity and sensitivity to important hepatic receptors known to be modulated by environmental chemicals; importance in human hepatocyte functionality; and hepatotoxicity. […]
For the molecule `C[C@]12C=CC(=O)C=C1CC[C@@H]1[C@@H]2C(=O)C[C@@]2(C)[C@H]1CC[C@]2(O)C(=O)CO`, the molecule was classed as inactive. On the same count and under the same terms, the result for `O=C(O)Cc1ccccc1Nc1c(Cl)cccc1Cl` reads “inactive”; that for `COCCOCCOC`, “inactive”; that for `CC(CO)OC(C)CO` (stereo not given) (tested in a mixture with another compound), “inactive”. Still for that read-out and setting: the result for `CCCCN(CCCC)CCCC` reads “inactive”.

As to `CCCc1cc(=O)[nH]c(=S)[nH]1`, the call was inactive. Consider `Cc1oc(-c2ccccc2)nc1CCOc1cccc2c1ccn2CCC(=O)O`, for which the call was inactive. Turning to `Cc1c(C(=O)O)c(O)cc2c1C(=O)c1c(O)c([C@@H]3O[C@H](CO)[C@@H](O)[C@H](O)[C@H]3O)c(O)c(O)c1C2=O`, the molecule was called inactive.

`CCCCCCCCCCO`: the call was inactive.

Take `Cc1cccc(C)c1O`: the molecule was called inactive. Still for that read-out and setting: the result for `Cc1ccc(C)c(C)c1` reads “inactive”; that for `FC(F)(F)C(F)(F)C(F)(F)C(F)(F)C(F)(F)C(F)(F)CCI`, “inactive”; that for `CCOC(=O)C(C)(C)Oc1ccc(Cl)cc1`, “inactive”. For `Cc1ccc2ncccc2c1`, the outcome was inactive. Take `CC1=C(/C=C/C(C)=C/C=C/C(C)=C/CO)C(C)(C)CCC1`: the AC50 (usually the midpoint of the concentration-response curve, whichever way the signal moves) is 68.4 µM (active). Take `Clc1cc(Cl)c(Cl)cc1Cl`: the molecule was classed as inactive. Consider `CCCCC(CC)COC(=O)CC(C(=O)OCC(CC)CCCC)S(=O)(=O)O` (stereo not given), for which the AC50 is 38.1 µM (active). Take `C=CCOC(=O)c1ccccc1C(=O)OCC=C`: the outcome was inactive. `CCOC(=O)CCC(=O)OCC`: the AC50 is 88.6 µM (active). Take `COC(=O)c1ccc(O)cc1`: the molecule was classed as inactive. On the same count and under the same terms, the result for `Oc1ccc2ccccc2c1N=Nc1ccccc1` reads “inactive”; that for `CNC(=O)[C@H]1O[C@@H](n2cnc3c(NCc4cc(Cl)ccc4OCc4cc(C)no4)ncnc32)[C@H](O)[C@@H]1N`, “inactive”; that for `CCCCOC(=O)CCCCCCCCC(=O)OCCCC`, “inactive”.

As for `CCCCCCOCCO`, the call was inactive.

Take `CCCCCCCC=O`: the molecule was classed as inactive.

With `CC(C)c1ccc(C(=O)N=C(N)N)cc1S(C)(=O)=O`, the AC50 is 7.39 µM (active).

In the case of `CC1(C)CC(N=C=O)CC(C)(CN=C=O)C1` (stereo not given), the molecule was called inactive. The same measure, in the same setting: as for `Cc1cc(NC(=O)C(=O)O)cc(C)c1Oc1ccc(O)c2c1CCC2`, the entry is “inactive”; as for `O=[N+]([O-])C(CO)(CO)CO`, “inactive”. Same read-out and setting: the result for `COc1ccc2c(c1)c(CC(=O)O)c(C)n2C(=O)c1ccc(Cl)cc1` reads “inactive”; that for `Cc1ccc(N(C)C)cc1`, “inactive”; that for `O=C(O)CCCCC(=O)O`, “inactive”. With `COc1ccc(S(=O)(=O)N2C(=O)[C@@](c3ccccc3OC)(N3C[C@H](O)C[C@H]3C(=O)N(C)C)c3cc(Cl)ccc32)c(OC)c1`, the AC50 is 83 µM (active).

As for `CCCCCCCCCCCC(=O)OC`, the molecule was called inactive. In the case of `NCC1(Cc2noc(=O)[nH]2)CCCCC1`, the molecule was called inactive.

Turning to `O=C(OCCCCCOC(=O)c1ccccc1)c1ccccc1`, the outcome was inactive. `Cc1ccc(C)c(O)c1C`: the outcome was inactive. Still for that read-out and setting: the result for `CCOc1ccc2c(c1)C(C)=CC(C)(C)N2` reads “inactive”; that for `Cc1ccc(Cl)cc1`, “inactive”; that for `COc1ccc(C)cc1N`, “inactive”.

Source of the values: PubChem BioAssay (EPA / NIEHS).
